Assay results published in PubChem BioAssay (NCI).
This is part of a sample that, as a whole, favours compounds with a hit. Of some 83,000 tested, about 20% had one in any assay.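 Assay: single dose, 48 h. Readout: percent growth (0 = no net growth; negative = cell death). Active: <10.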 Activity calls are given as the source filed them.

Key:
Assay in all cases: NCI-60 one-dose screen, 48 h (100 = growth as untreated, 0 = no growth, -100 = all killed)
DU-145 prostate = details: 10 µM unless noted
K-562 leukemia = details: 10 µM unless noted
MALME-3M melanoma = details: 10 µM unless noted
MDA-MB-231 breast = details: 10 µM unless noted
RXF 393 renal = details: 10 µM unless noted
SF-268 CNS = details: 10 µM unless noted
SF-295 CNS = details: 10 µM unless noted
SF-539 CNS = details: 10 µM unless noted
UACC-257 melanoma = details: 10 µM
M14 melanoma = details: 10 µM unless noted

Compound | growth (DU-145 prostate) | growth (K-562 leukemia) | growth (MALME-3M melanoma) | growth (MDA-MB-231 breast) | growth (RXF 393 renal) | growth (SF-268 CNS) | growth (SF-295 CNS) | growth (SF-539 CNS) | growth (UACC-257 melanoma) | growth (M14 melanoma)
COc1ccc(S(=O)(=O)NCCNc2nccc(-c3c(-c4ccccc4)nc4sccn34)n2)cc1 | 20.2% (inactive) | 18.5% (inactive) | 60.9% (inactive) | 36.6% (inactive) | 30.8% (inactive) | 20.5% (inactive) | 16.6% (inactive) | 45.3% (inactive) | 46% (inactive) | 29.4% (inactive)
Cc1cccc(-n2c(C)nc3ccc(NC(=O)NCCCl)cc3c2=O)c1 | 104% (inactive) | 112% (inactive) | 115% (inactive) | 111% (inactive) | 102% (inactive) | 95.1% (inactive) | 99.6% (inactive) | 99% (inactive) | 97.2% (inactive) | 98.7% (inactive)
NC(CC(N)C(=O)O)C(=O)O (stereo not given) | 115% (inactive) | 91.8% (inactive) | 104% (inactive) | 103% (inactive) | 89.6% (inactive) | 109% (inactive) | 101% (inactive) | 97.9% (inactive) | 95.2% (inactive) | 104% (inactive)
CC[C@]1(O)C[C@@H]2CN(Cc3c([nH]c4ccccc34)[C@@](C(=O)OC)(c3cc4c(cc3OC)N(C)[C@H]3[C@@](O)(C(=O)OC)[C@H](OC(C)=O)[C@]5(CC)[C@@H]6C[C@@H]6CN6CC[C@]43[C@@H]65)C2)C1 | 7.39% (active) | 11.8% (inactive) | 38% (inactive) | 0.275% (active) | 15.2% (inactive) | 28.1% (inactive) | -13.9% (active) | -0.324% (active) | 71.7% (inactive) | -23.2% (active)
Cc1ccc(C2=NN(c3ccc(S(=O)(=O)NC(=O)NCc4ccccc4)cc3)C(c3ccc(N(C)C)cc3)C2)c(C)c1 (stereo not given) | 82.7% (inactive) | 49.6% (inactive) | 87% (inactive) | 75.7% (inactive) | 53% (inactive) | 50.8% (inactive) | 52.7% (inactive) | 37.6% (inactive) | 60.3% (inactive) | 27.3% (inactive)
O=C1c2ccccc2C(=O)c2c(N=Nc3sc(=O)[nH]c3S)cccc21 | 103% (inactive) | 78.5% (inactive) | 93.3% (inactive) | 97.1% (inactive) | 115% (inactive) | 97.3% (inactive) | 97.2% (inactive) | 107% (inactive) | 88.5% (inactive) | 96.2% (inactive)
Cc1sc(N=Nc2ccc(N(C)C)cc2)[n+]([O-])c1C | 102% (inactive) | 121% (inactive) | 91.2% (inactive) | 96.2% (inactive) | 79.7% (inactive) | 95.7% (inactive) | 106% (inactive) | 100% (inactive) | 105% (inactive) | 99.8% (inactive)
COc1cc(-c2nc(-c3nc4ccccc4[nH]3)cc3c2[nH]c2ccccc23)cc(OC)c1OC | 53.8% (inactive) | 31.9% (inactive) | 32.7% (inactive) | 61.3% (inactive) | 70.6% (inactive) | 47.8% (inactive) | 1.13% (active) | 68.4% (inactive) | 41.7% (inactive) | 23.4% (inactive)
Cc1cccc(NC(=O)c2sc3nc4c(cc3c2N)CCCC4)c1 | 45.6% (inactive) | 17.8% (inactive) | 24.9% (inactive) | 60.9% (inactive) | 63.8% (inactive) | 51.5% (inactive) | 54.5% (inactive) | 48.5% (inactive) | 46.3% (inactive) | 30.3% (inactive)
Clc1cccc(Cl)c1Cn1c(-c2cncs2)nc2ccccc21 | 110% (inactive) | 35.3% (inactive) | 81% (inactive) | 82.5% (inactive) | 95% (inactive) | 98.2% (inactive) | 65.4% (inactive) | 96.8% (inactive) | 76.6% (inactive) | 89.5% (inactive)
O=C(CCCn1c2c(sc3ccccc32)c(=O)n2nnc(-c3ccccc3)c12)NCCc1cnc[nH]1 | -100% (active) | 78.7% (inactive) | -76.1% (active) | -47.2% (active) | -66.9% (active) | -48.9% (active) | -42.6% (active) | -97.3% (active) | -7.05% (active) | -80.6% (active)
Clc1nc(-c2cccnc2)nc2sc3c(c12)CCCCCC3 | 109% (inactive) | 101% (inactive) | 103% (inactive) | 97.7% (inactive) | 116% (inactive) | 95.7% (inactive) | 92.9% (inactive) | 96.6% (inactive) | 93.1% (inactive) | 107% (inactive)
COc1cc2nc(SCc3cc(OC)c(OC)c(OC)c3)n(Cc3ccccc3)c(=O)c2cc1OC | 49.8% (inactive) | 10.2% (inactive) | 21.9% (inactive) | 36% (inactive) | 4.55% (active) | 37.9% (inactive) | 19.7% (inactive) | -6.22% (active) | 63.3% (inactive) | 14.9% (inactive)
COc1ccc2c(c1)C(=O)/C(=C/c1ccc(O)cc1)O2 | 109% (inactive) | 59.7% (inactive) | 71.2% (inactive) | 78.5% (inactive) | -59.9% (active) | 97.9% (inactive) | 98.1% (inactive) | 80.2% (inactive) | 86.7% (inactive) | 93.4% (inactive)
